According to the supplement of paper PMC11732987, “Enantioselective OTUD7B fragment discovery through chemoproteomics screening and high-throughput optimisation” (Communications Chemistry, 2025):
Unmarked numbers belong to inactive results.

Assays:
Assay in all cases: log2 ratio of Biotin-Ahx-Ub-VS probe labelling (fragment/DMSO); higher = less target engagement (more negative = stronger competition), active = hit call of the paper (q ≤ 0.05, log2 ratio ≤ -1)
Details in all cases: compound concentration: 200 uM; treatment time: 3 h
USP42 = biological target: T1, USP42 (UniProt Q9H9J4)
T1 sequence (whole entry): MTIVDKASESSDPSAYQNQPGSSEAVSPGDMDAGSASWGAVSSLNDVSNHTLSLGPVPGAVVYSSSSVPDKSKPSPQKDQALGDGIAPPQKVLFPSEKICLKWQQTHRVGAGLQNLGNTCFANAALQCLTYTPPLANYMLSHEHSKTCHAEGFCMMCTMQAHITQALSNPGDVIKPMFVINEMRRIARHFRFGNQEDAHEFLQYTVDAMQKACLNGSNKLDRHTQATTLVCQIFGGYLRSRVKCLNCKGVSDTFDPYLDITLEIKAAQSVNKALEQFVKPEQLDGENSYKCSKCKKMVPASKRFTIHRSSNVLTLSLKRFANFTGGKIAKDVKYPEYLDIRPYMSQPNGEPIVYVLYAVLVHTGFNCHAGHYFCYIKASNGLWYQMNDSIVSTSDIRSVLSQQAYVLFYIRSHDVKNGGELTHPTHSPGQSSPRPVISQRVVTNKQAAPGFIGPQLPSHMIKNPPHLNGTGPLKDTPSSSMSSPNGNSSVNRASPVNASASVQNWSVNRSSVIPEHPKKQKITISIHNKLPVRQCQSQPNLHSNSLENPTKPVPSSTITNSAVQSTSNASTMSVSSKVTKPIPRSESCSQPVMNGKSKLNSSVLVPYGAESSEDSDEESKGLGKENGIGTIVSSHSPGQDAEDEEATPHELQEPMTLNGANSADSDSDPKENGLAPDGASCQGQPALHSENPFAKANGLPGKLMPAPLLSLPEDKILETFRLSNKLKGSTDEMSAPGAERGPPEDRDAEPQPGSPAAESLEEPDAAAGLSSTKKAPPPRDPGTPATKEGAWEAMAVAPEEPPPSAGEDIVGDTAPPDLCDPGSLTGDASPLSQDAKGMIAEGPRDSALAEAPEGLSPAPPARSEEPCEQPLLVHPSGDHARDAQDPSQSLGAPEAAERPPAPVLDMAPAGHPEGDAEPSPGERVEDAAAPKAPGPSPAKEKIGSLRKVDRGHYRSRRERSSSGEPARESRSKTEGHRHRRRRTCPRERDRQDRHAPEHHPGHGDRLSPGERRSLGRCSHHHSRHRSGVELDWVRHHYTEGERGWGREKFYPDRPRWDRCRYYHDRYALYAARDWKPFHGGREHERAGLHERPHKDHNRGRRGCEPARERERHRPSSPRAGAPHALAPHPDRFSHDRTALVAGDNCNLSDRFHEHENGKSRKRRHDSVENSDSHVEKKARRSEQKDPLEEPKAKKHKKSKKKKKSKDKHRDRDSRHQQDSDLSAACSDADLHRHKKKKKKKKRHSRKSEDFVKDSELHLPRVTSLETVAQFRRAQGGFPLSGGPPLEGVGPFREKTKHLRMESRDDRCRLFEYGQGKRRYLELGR
In short: (§1)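 HEK293T lysate (495 µg per sample, in Tris/CHAPS/IGEPAL buffer with protease inhibitors) was treated in triplicate with fragment at 200 µM or with DMSO for 3 h. It was then treated with Biotin-Ahx-Ub-VS (0.5 µM final) for 1 h. Labelled DUBs were NeutrAvidin-enriched, digested with LysC and trypsin, and run by diaPASEF LC-MS/MS. Spectronaut label-free quantities were global-median-normalised. Values are average log2 ratios fragment/DMSO by unpaired t-test, using proteins with ≥2 unique peptides.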

USP46 = USP46 (UniProt P62068)
In short: as §1

USP47 = biological target: T2, USP47 (UniProt Q96K76)
T2 sequence (whole entry): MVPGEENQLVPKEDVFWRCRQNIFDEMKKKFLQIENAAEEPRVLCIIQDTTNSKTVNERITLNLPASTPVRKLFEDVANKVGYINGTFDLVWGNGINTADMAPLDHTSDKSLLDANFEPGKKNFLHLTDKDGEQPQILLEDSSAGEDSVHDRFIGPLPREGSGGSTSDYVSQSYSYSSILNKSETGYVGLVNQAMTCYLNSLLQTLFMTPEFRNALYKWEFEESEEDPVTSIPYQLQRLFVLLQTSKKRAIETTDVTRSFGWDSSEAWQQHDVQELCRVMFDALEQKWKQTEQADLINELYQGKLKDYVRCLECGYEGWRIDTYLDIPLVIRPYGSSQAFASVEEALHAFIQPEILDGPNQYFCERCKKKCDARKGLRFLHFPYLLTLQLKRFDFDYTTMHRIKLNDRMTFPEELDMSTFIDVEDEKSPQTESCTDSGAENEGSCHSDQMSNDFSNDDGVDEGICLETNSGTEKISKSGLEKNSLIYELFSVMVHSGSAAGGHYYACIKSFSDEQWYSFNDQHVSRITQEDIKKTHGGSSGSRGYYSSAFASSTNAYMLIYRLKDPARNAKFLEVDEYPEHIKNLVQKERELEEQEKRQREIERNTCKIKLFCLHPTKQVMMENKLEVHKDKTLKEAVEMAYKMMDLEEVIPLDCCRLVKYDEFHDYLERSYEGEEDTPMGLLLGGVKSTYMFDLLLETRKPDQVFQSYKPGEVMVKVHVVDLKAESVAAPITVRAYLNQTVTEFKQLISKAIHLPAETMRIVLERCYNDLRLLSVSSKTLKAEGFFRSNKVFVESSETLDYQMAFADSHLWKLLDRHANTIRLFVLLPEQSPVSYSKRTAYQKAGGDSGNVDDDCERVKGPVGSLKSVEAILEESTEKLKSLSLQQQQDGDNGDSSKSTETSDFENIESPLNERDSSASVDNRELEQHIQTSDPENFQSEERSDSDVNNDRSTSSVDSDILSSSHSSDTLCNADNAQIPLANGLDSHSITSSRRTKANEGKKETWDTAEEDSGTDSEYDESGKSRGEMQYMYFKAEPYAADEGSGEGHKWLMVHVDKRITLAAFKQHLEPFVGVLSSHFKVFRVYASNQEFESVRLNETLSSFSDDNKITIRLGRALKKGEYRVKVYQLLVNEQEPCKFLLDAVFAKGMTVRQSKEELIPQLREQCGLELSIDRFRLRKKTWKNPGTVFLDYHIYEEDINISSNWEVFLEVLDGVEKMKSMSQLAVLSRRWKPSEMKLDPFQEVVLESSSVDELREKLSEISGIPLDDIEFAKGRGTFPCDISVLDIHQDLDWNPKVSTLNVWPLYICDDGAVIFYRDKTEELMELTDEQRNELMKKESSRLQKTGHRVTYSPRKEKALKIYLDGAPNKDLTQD
In short: as §1

USP48 = biological target: T3, USP48 (UniProt Q86UV5)
T3 sequence (whole entry): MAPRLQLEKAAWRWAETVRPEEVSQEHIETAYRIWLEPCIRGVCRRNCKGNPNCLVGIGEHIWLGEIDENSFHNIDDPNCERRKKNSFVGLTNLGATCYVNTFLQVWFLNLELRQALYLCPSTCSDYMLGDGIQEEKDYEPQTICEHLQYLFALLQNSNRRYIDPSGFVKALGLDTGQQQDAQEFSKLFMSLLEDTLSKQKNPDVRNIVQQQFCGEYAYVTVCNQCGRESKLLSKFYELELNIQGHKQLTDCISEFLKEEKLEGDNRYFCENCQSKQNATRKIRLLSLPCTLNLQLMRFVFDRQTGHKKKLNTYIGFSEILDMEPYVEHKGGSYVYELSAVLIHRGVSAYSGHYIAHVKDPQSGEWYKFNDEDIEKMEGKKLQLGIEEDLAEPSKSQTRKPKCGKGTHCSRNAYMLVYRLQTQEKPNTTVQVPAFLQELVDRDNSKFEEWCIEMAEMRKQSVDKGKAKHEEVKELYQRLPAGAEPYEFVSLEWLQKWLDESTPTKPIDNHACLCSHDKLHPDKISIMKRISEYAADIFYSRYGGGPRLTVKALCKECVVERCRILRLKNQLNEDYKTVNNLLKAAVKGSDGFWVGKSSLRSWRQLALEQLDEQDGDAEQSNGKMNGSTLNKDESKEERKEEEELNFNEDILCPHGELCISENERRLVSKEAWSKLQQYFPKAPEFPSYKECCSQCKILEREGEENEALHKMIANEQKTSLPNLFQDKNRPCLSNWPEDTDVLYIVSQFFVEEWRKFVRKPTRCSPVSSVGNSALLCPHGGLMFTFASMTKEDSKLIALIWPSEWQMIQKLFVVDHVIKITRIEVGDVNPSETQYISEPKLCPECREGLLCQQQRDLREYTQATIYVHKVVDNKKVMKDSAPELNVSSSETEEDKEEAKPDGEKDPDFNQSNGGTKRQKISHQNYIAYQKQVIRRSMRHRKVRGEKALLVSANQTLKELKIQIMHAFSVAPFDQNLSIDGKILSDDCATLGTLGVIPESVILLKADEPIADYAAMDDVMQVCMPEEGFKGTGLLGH
In short: as §1

USP5 = biological target: T4, USP5 (UniProt P45974)
T4 sequence (whole entry): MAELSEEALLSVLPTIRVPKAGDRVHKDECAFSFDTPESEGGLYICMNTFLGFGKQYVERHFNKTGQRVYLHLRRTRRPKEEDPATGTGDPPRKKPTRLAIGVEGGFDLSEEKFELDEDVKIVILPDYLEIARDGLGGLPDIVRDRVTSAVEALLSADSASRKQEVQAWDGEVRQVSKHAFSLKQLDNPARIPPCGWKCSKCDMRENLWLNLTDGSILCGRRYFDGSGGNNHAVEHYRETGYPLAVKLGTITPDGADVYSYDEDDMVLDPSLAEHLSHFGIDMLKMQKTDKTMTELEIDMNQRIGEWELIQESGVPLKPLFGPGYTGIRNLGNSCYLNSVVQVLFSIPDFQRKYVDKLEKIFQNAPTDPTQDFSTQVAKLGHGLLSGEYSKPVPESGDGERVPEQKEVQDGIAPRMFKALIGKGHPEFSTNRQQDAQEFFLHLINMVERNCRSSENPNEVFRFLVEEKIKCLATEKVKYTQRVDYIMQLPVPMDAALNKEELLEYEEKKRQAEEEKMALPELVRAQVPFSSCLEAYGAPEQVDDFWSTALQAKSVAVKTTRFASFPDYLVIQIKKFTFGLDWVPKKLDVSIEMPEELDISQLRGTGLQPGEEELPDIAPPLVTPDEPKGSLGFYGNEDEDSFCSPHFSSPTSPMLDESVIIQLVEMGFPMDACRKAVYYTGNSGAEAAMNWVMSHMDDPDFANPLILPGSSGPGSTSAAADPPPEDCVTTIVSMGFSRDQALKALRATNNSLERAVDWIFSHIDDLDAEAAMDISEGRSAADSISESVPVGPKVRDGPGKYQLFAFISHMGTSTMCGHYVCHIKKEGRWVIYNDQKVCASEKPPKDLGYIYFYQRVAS
In short: as §1

USP54 = USP54 (UniProt Q70EL1)
In short: as §1

USP7 = USP7 (UniProt Q93009)
In short: as §1

USP8 = biological target: T5, USP8 (UniProt P40818)
T5 sequence (whole entry): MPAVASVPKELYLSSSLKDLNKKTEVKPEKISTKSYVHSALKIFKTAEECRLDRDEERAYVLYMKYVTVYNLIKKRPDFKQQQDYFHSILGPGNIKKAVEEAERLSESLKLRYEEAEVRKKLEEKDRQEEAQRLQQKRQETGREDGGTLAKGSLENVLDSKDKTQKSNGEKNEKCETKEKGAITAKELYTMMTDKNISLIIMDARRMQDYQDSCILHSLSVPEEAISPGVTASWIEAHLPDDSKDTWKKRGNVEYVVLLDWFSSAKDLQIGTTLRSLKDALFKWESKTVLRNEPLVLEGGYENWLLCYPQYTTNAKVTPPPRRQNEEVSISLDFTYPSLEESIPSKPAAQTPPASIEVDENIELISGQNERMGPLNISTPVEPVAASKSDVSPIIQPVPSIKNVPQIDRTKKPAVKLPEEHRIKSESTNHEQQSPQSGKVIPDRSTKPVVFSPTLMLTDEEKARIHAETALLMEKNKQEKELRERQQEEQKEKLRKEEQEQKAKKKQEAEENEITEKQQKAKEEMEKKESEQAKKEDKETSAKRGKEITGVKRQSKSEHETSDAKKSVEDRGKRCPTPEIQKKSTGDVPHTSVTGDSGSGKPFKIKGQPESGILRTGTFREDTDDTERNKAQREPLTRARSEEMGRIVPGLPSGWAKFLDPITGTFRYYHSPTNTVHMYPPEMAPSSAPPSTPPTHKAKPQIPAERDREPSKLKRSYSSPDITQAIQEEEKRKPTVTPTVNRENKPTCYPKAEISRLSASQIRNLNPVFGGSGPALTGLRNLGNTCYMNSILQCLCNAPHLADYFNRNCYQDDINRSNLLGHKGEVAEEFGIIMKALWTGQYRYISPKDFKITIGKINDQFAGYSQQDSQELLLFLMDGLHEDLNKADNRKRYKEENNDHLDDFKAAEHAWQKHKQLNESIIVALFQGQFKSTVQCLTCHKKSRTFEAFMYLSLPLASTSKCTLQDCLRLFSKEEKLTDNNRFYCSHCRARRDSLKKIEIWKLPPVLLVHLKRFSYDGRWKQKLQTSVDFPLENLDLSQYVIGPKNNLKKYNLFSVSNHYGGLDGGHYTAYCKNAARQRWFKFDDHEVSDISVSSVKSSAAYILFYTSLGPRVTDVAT
In short: as §1

Chain of USP7 (Q93009 whole entry, looked up): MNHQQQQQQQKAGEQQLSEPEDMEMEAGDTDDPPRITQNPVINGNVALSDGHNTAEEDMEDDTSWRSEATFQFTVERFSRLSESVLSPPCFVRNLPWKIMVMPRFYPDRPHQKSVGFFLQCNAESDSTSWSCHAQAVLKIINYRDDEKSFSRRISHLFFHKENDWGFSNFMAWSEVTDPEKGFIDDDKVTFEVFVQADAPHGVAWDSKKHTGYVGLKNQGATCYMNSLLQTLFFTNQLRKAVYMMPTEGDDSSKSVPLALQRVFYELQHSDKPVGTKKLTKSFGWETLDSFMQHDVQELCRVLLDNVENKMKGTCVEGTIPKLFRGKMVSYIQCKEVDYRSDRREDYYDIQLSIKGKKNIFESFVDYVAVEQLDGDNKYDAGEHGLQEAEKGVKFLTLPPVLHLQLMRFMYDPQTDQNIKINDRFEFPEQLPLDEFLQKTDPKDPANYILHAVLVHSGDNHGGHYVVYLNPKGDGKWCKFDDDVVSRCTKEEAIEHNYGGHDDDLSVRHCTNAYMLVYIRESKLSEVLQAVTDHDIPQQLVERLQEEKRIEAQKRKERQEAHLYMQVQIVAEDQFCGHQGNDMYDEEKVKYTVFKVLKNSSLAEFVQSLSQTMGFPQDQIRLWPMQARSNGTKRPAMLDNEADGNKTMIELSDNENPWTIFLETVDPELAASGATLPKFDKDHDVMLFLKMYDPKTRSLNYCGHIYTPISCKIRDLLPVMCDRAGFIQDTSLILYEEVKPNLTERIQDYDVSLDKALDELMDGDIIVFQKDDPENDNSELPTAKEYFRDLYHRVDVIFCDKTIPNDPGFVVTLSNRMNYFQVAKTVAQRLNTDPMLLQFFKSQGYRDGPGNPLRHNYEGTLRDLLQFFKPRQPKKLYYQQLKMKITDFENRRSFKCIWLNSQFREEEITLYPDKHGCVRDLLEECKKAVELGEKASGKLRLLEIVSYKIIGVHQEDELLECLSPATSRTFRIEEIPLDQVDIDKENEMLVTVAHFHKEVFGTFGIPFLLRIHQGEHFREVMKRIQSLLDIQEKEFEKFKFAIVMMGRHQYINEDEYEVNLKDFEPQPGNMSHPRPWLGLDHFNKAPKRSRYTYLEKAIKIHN
Chain of USP46 (P62068 whole entry): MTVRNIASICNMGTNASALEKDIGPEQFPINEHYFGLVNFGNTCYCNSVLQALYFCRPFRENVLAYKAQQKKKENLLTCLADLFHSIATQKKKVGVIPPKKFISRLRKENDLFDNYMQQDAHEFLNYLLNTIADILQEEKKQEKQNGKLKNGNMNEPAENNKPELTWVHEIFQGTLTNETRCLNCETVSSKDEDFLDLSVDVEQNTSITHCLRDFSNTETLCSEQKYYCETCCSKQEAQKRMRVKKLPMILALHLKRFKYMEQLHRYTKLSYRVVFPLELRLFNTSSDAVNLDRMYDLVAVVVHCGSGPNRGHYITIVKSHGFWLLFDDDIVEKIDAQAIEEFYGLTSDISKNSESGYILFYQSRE
Chain of USP54 (Q70EL1 whole entry): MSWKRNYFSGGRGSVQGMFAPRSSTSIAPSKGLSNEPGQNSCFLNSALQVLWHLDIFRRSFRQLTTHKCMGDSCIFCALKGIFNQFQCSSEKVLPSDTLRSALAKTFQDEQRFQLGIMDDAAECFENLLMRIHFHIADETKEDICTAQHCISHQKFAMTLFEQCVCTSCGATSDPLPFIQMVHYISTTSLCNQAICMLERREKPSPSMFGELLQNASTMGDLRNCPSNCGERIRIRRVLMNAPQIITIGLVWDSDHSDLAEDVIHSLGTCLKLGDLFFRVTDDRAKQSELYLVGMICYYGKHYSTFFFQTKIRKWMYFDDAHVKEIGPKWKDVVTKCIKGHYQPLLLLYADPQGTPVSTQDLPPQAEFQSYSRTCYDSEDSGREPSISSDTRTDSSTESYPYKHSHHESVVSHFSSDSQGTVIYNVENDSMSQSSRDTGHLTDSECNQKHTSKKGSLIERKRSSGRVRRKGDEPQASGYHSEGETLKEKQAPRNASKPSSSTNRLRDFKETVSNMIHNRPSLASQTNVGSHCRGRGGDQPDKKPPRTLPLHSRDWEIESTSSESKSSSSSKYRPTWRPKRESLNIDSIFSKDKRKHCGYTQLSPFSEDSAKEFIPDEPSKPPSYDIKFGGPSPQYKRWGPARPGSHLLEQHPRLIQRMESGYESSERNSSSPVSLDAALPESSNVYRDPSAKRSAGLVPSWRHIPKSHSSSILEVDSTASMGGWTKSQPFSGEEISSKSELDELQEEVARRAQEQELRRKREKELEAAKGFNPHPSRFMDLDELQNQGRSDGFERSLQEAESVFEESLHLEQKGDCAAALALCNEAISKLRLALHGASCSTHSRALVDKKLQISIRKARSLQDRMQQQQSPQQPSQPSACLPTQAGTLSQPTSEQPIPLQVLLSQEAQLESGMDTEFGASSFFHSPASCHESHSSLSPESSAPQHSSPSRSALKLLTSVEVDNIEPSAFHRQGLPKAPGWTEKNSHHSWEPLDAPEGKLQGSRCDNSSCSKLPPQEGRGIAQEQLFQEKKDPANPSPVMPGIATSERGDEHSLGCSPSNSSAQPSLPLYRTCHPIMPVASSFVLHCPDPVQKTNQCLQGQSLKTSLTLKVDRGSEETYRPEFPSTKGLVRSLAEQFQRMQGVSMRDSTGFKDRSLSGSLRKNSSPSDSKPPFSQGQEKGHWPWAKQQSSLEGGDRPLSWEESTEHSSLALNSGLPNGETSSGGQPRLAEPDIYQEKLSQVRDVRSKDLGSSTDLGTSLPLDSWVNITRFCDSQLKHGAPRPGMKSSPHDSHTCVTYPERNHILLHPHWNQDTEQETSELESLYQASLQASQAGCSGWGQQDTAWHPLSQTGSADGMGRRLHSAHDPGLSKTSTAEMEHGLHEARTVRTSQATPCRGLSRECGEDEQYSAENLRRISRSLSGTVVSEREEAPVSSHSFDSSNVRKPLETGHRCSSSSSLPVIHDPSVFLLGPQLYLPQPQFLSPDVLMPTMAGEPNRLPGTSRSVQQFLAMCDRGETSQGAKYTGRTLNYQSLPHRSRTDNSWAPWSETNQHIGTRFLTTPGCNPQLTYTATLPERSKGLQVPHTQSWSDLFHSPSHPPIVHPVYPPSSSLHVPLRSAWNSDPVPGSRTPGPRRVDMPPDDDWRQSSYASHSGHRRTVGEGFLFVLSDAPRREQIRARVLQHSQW

NC(=O)C1CCCCN1C(=O)CCl (stereo not drawn)
log2 ratio of Biotin-Ahx-Ub-VS probe labelling (USP42): -0.0547
log2 ratio of Biotin-Ahx-Ub-VS probe labelling (USP46): 0.025
log2 ratio of Biotin-Ahx-Ub-VS probe labelling (USP47): -0.299
log2 ratio of Biotin-Ahx-Ub-VS probe labelling (USP48): -1.03 (active)
log2 ratio of Biotin-Ahx-Ub-VS probe labelling (USP5): 0.371
log2 ratio of Biotin-Ahx-Ub-VS probe labelling (USP54): 0.325
log2 ratio of Biotin-Ahx-Ub-VS probe labelling (USP7): -0.76
log2 ratio of Biotin-Ahx-Ub-VS probe labelling (USP8): -0.26
